Results taken from PubChem BioAssay (Tox21).
Inconclusive results are not listed. Active and inactive are the calls of the source. Calls follow the shape of the dose curve; as a rule, active = well fitted activation curve with a large enough effect in the signal ratio in the repeat runs, with a control signal flat (not every such curve was filed as active); inconclusive = weak or mixed curves; inactive = flat fitted curve, though single readings scatter; the % refers to the signal ratio. Positions of bridges follow the written chain, without caps; N, C: chain ends. Non-standard residues stand in square brackets, D forms with d. Residues, ends and D or L forms follow the SMILES beside them. hArg = N=C(N)NCCCC[C@H](N)C(=O)O; Mpa = O=C(O)CCS

Assay: qHTS assay for small molecule activators of the heat shock response signaling pathway (AID 743210)
Conditions: HeLa HSE-bla reporter, beta-lactamase ratio, 5 h; series mostly up to 62.6 µM
Excerpt: U.S. Tox21 Program National Center for Advancing Translational Sciences [NCATS] NIH Chemical Genomics Center [NCGC] U.S. Environmental Protection Agency [EPA] National Institutes of Environmental Health Sciences [NIEHS] National Toxicology Program [NTP] U.S. Food and Drug Administration [FDA] Tox21 Assay Overview: Various chemicals, environmental and physiological stress conditions may lead to the activation of heat shock response/ unfolded protein response (HSR/UPR). There are three heat shock transcription factors (HSFs) (HSF-1, -2, and -4) mediating transcriptional regulation of the human HSR. To identify the compounds that activate HSR signaling, HSE-bla HeLa cell line (Invitrogen, Carlsbad, CA, USA) containing a beta-lactamase reporter gene under the control of the heat shock response elements was used to screen the Tox21 10K compound library.
Tox21 Assay Protocol Summary: The CellSensor HSE-bla HeLa cells (Invitrogen, Carlsbad, CA, USA) were dispensed at 1500 cells/6uL/well into 1536-well black wall/clear bottom plates using a Multidrop combi (Thermo Fisher Scientific, Waltham, MA) dispenser. After the assay plates were incubated at 37 C and 5% CO2 overnight, 23 nL of compounds dissolved in DMSO, positive controls or DMSO only was transferred to the assay plate by a Pintool station (Kalypsys, San Diego, CA). The plates were incubated at 37 C for 5 h. After 1 uL of LiveBLAzerTM B/G FRET substrate was added using a Flying Reagent Dispenser (Beckman Coulter, Indianapolis, IN, USA), the plates were incubated at room temperature for 2.5 h, and fluorescence intensity was measured by an Envision plate reader (PerkinElmer, Shelton, CT).
In the case of `CN1CCOC(c2ccccc2)c2ccccc2C1` (stereo not given), the outcome is reported as “inactive”. For `C/C(=C1\CCOC(=O)S1)N(C=O)Cc1cnc(C)nc1N`, the outcome was “inactive”. In the case of `CC(C)Nc1ccccc1`, the outcome is reported as “inactive”. In the case of `Cc1cc(C)c(C(=O)O)c(C)c1`, the outcome is reported as “inactive”. With `c1ccc(B(c2ccccc2)c2ccccc2)cc1` the outcome was “inactive”. For `Cn1nnc2c(C(N)=O)ncn2c1=O`, the outcome was “inactive”. With `COC(=O)CCCCC(CCSS/C(CCO)=C(\C)N(C=O)Cc1cnc(C)nc1N)SC(C)=O` (stereo not given) the outcome was “inactive”. With `O=C(O)CNC(=O)CNC(=O)CNC(=O)CSC(=O)c1ccccc1` the outcome was “inactive”. In the case of `O=NN(CCCl)C(=O)NC1CCCCC1`, the outcome is reported as “inactive”. For `CCc1occc(=O)c1O`, the outcome was “inactive”. For `CC(C)(C)NC[C@H](O)COc1cccc2c1CCCC2=O`, the outcome was “inactive”. With `CC(O)CC(C)O` (stereo not given) the outcome was “inactive”. For `CC1c2ccccc2CN1NC(=O)c1ccc(Cl)c(S(N)(=O)=O)c1` (stereo not given), the outcome was “inactive”. With `Cc1c(C(=O)c2c[nH]n(C)c2=O)ccc(S(C)(=O)=O)c1C1=NOCC1` the outcome was “inactive”. With `OC1OCCOC1O` (stereo not given) the outcome was “inactive”. In the case of `O=C(CCCl)NCCc1ccccc1`, the outcome is reported as “inactive”. In the case of `CCC(C(=O)OCCN1CCOC(c2ccccc2)C1C)c1ccccc1` (stereo not given), the outcome is reported as “inactive”. With `CC1(C)CC(OC(=O)CCCCCCCCC(=O)OC2CC(C)(C)NC(C)(C)C2)CC(C)(C)N1` the outcome was “inactive”. With `CCO[Si](CC)(OCC)OCC` the outcome was “inactive”. In the case of `C=CCOC(=O)CCCCCC`, the outcome is reported as “inactive”. With `NC(=O)[C@@H]1CSSCCC(=O)N[C@@H](CCCCN=C(N)N)C(=O)NCC(=O)N[C@@H](CC(=O)O)C(=O)N[C@@H](Cc2c[nH]c3ccccc23)C(=O)N2CCC[C@H]2C(=O)N1` ([Mpa][hArg]GDWPC-NH2; disulfide 1-7) the outcome was “inactive”. With `CC(C)C[C@@H]1[C@H](c2ccccc2)OC(=O)N1CCCN1CCCCCC1` the outcome was “inactive”. For `CCCCCCCCCCOC(C)=O`, the outcome was “inactive”. In the case of `O=C1NC(c2ccccc2)(c2ccccc2)C(=O)N1COP(=O)(O)O`, the outcome is reported as “inactive”. For `CC1CC(=O)CC(C)(C)C1` (stereo not given), the outcome was “inactive”. With `c1ccc2cnccc2c1` the outcome was “inactive”. In the case of `NCC1(Cc2noc(=O)[nH]2)CCCCC1`, the outcome is reported as “inactive”. With `OC1(c2ccc(Cl)cc2)CCNCC1` the outcome was “inactive”. With `Cc1ccccc1C(N)=O` the outcome was “inactive”. In the case of `O=C(O)CONC(=O)c1ccccc1`, the outcome is reported as “inactive”. In the case of `CN(C)CCCCl`, the outcome is reported as “inactive”. With `O=C(O)CCCCCC(=O)O` the outcome was “inactive”. With `CCCCOC(=O)C(C)O` (stereo not given) the outcome was “inactive”. For `CC(S)C(C)S` (stereo not given), the outcome was “inactive”. In the case of `CC/C(C)=N\O[Si](C)(O/N=C(\C)CC)O/N=C(\C)CC`, the outcome is reported as “inactive”. In the case of `CN(C)CCCO[C@@H]1[C@H]2OC(C)(C)O[C@H]2O[C@@H]1C(O)CO` (stereo not given in full), the outcome is reported as “inactive”. With `CC(=O)O[Si](C)(OC(C)=O)OC(C)=O` the outcome was “inactive”. For `O=C1CCCCO1`, the outcome was “inactive”. With `COC(=O)CCCCC(=O)O` the outcome was “inactive”. With `COC(=O)c1cc(Cl)cc(Cl)c1` the outcome was “inactive”.
